Assay results as given in PubChem BioAssay (NCI).
The panel holds about 79,000 compounds, 15% with a hit somewhere; the sample as a whole holds those more often. No stated cut-off is given here; in the data, active means growth inhibition above about 70%; inactive means the rest.

Assay: NCI Yeast Anticancer Drug Screen. Data for the mgt1 strain (AID 153)
Details: S. cerevisiae mgt1 mutant growth inhibition, active compounds read high
Description: Growth inhibition of yeast strains with defined genetic alterations is measured as a screen for potential anti-cancer activity. Selected strains with alterations in DNA damage repair or cell cycle control were exposed to compounds and growth inhibition was measured relative to vehicle treated controls. The strain used in this assay is mgt1

Measured: growth inhibition

O=C(Nc1ccccc1)OCCc1ccc(Cl)c(Cl)c1
inactive: at 1.2 µM -4% | at 3.7 µM -4% | at 11.0 µM 7% | at 33.0 µM 14% | at 100.0 µM 37%

O=C1CSc2cc([N+](=O)[O-])ccc2N1
inactive: at 1.2 µM 0% | at 3.7 µM 3% | at 11.0 µM -3% | at 33.0 µM -8% | at 100.0 µM 3%

CSC(=S)Nc1cccc(C)n1
inactive: at 1.2 µM -52% | at 3.7 µM -29% | at 11.0 µM -11% | at 33.0 µM 16% | at 100.0 µM 59%

CC1(C)C(=O)OC(n2cc(F)c(=O)[nH]c2=O)C1=O (stereo not given)
inactive: at 1.2 µM 19% | at 3.7 µM 32% | at 11.0 µM 34% | at 33.0 µM 49% | at 100.0 µM 67%

CC1=C(C)Cc2c(O)ccc(O)c2C1
inactive: at 1.2 µM -2% | at 3.7 µM 2% | at 11.0 µM 6% | at 33.0 µM -1% | at 100.0 µM 29%

COC(=O)c1ccc(CCC2=CC(=O)C(Br)=CC2=O)cc1
inactive: at 1.2 µM -6% | at 3.7 µM -1% | at 11.0 µM -4% | at 33.0 µM -7% | at 100.0 µM 24%

C=CCC1=C(C)C(OC(=O)/C=C/c2ccccc2)CC1=O (stereo not given)
inactive: at 1.2 µM -6% | at 3.7 µM -2% | at 11.0 µM -1% | at 33.0 µM 2% | at 100.0 µM 29%

Cc1c(Cl)ccc2c1S(=O)(=O)c1cccc(Cl)c1-2
inactive: at 1.2 µM -2% | at 3.7 µM 1% | at 11.0 µM 9% | at 33.0 µM -5% | at 100.0 µM -8%
